# Results published in the supplement of paper PMC10849652.
# About 7,900 targets were measured; listed, in parts, are those with a hit and a random draw of the rest. About 0.6% of all pairs of compound and target were hits. Unmarked numbers belong to inactive results.
# Tests used:
# Test in all cases: log2 fold change, soluble protein after heating vs DMSO (PISA); higher = thermal stabilisation; K562 cells, 10 uM, 30 min; active = over 0.2 and 3.5 SD of the protein, either way, in both replicates (recomputed)
# bafetinib = compound: Cc1ccc(NC(=O)c2ccc(CN3CC[C@H](N(C)C)C3)c(C(F)(F)F)c2)cc1Nc1nccc(-c2cncnc2)n1 [bafetinib]
# Procedure, shortened: (§1)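 For each measurement, 10 μM compound was applied for 30 min to K562 cells at 2×10^6 cells/mL. Aliquots were heated for 3 min across 48°C-58°C, pooled, and extracted in PBS with 0.5% NP-40 at 4°C; the supernatant after 21,000xg for 90 min was soluble protein. This was quantified by TMTpro 16plex LC-MS/MS with channel sums equalised, and thermal stability was reported relative to control samples from duplicates, on a log2 fold-change scale.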
# [1] = compound: Cc1cccc(CC(=O)N2CCc3c2ccc(-c2cn(C)c4ncnc(N)c24)c3F)n1
# Procedure, shortened: as §1
# nilotinib = compound: Cc1cn(-c2cc(NC(=O)c3ccc(C)c(Nc4nccc(-c5cccnc5)n4)c3)cc(C(F)(F)F)c2)cn1 [nilotinib]
# Procedure, shortened: as §1
# [2] = compound: Cc1nc(Nc2n[nH]c3c2CN(C(=O)N[C@H](CN(C)C)c2ccccc2)C3(C)C)c2sccc2n1
# Procedure, shortened: as §1
# dasatinib = compound: Cc1nc(Nc2ncc(C(=O)Nc3c(C)cccc3Cl)s2)cc(N2CCN(CCO)CC2)n1 [dasatinib]
# Procedure, shortened: as §1
# [3] = compound: Cc1ncc(-c2ccnc(Nc3ccc(S(C)(=O)=O)cc3)n2)n1C(C)C
# Procedure, shortened: as §1
# [4] = compound: Cn1cc(-c2ccc3c(c2)CCN3C(=O)Cc2cccc(C(F)(F)F)c2)c2c(N)ncnc21
# Procedure, shortened: as §1
# [5] = compound: Cn1cc(-c2ccc3nnc(C(F)(F)c4ccc5ncccc5c4)n3n2)cn1
# Procedure, shortened: as §1
# tipifarnib = compound: Cn1cncc1[C@@](N)(c1ccc(Cl)cc1)c1ccc2c(c1)c(-c1cccc(Cl)c1)cc(=O)n2C [tipifarnib]
# Procedure, shortened: as §1
# mubritinib = compound: FC(F)(F)c1ccc(/C=C/c2nc(COc3ccc(CCCCn4ccnn4)cc3)co2)cc1 [mubritinib]
# Procedure, shortened: as §1
# [6] = compound: NC(=O)Nc1cc(-c2cccc(F)c2)sc1C(=O)N[C@H]1CCCNC1
# Procedure, shortened: as §1
# [7] = compound: NC(=O)c1cnc(N[C@@H]2CCCC[C@@H]2N)nc1Nc1cccc(-n2nccn2)c1
# Procedure, shortened: as §1
# [8] = compound: NC1(c2ccc(-c3nc4ccn5c(=O)[nH]nc5c4cc3-c3ccccc3)cc2)CCC1
# Procedure, shortened: as §1
# [9] = compound: NCC(=O)Nc1ccc(-n2nc(C(F)(F)F)cc2-c2ccc3c(ccc4ccccc43)c2)cc1
# Procedure, shortened: as §1
# entinostat = compound: Nc1ccccc1NC(=O)c1ccc(CNC(=O)OCc2cccnc2)cc1 [entinostat]
# Procedure, shortened: as §1
# vorinostat = compound: O=C(CCCCCCC(=O)Nc1ccccc1)NO [vorinostat]
# Procedure, shortened: as §1
# citarinostat = compound: O=C(CCCCCCNC(=O)c1cnc(N(c2ccccc2)c2ccccc2Cl)nc1)NO [citarinostat]
# Procedure, shortened: as §1
# silmitasertib = compound: O=C(O)c1ccc2c(c1)nc(Nc1cccc(Cl)c1)c1ccncc12 [silmitasertib]
# Procedure, shortened: as §1
# [10] = compound: O=C1NC(=O)C(c2cnc3ccccn23)=C1c1cn2c3c(cc(F)cc13)CN(C(=O)N1CCCCC1)CC2
# Procedure, shortened: as §1
# [11] = compound: c1cc(OCCN2CCCCC2)cc(-c2n[nH]c3ccc(-c4nnc[nH]4)cc23)c1
# Procedure, shortened: as §1
# Chain of UniProt O60934 (O60934 whole entry, looked up): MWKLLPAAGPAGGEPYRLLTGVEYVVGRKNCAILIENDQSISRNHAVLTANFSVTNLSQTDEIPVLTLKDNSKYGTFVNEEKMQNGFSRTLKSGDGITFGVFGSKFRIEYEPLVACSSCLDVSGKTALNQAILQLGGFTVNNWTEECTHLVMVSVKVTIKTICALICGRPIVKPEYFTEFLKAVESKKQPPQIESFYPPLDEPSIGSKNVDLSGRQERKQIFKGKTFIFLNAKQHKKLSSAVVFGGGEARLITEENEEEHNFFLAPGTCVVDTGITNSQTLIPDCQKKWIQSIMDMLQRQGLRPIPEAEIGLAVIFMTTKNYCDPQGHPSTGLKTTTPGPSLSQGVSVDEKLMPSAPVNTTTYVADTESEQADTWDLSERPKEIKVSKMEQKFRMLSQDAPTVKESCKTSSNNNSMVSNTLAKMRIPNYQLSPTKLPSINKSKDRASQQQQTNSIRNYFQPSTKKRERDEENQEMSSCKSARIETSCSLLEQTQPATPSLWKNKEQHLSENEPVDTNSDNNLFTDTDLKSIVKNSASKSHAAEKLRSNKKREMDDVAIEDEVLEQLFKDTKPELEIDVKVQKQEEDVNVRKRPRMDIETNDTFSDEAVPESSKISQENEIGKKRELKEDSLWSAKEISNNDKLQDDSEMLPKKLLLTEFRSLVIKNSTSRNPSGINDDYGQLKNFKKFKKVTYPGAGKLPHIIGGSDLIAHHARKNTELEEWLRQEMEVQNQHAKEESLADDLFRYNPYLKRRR
# Chain of UniProt O95169 (O95169 whole entry, looked up): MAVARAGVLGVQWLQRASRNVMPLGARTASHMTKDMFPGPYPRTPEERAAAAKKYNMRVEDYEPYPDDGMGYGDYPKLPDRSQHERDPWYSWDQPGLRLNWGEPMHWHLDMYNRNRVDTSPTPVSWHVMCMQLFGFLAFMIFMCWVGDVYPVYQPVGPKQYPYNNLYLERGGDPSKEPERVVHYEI
# Chain of UniProt Q9Y2X3 (Q9Y2X3 whole entry, looked up): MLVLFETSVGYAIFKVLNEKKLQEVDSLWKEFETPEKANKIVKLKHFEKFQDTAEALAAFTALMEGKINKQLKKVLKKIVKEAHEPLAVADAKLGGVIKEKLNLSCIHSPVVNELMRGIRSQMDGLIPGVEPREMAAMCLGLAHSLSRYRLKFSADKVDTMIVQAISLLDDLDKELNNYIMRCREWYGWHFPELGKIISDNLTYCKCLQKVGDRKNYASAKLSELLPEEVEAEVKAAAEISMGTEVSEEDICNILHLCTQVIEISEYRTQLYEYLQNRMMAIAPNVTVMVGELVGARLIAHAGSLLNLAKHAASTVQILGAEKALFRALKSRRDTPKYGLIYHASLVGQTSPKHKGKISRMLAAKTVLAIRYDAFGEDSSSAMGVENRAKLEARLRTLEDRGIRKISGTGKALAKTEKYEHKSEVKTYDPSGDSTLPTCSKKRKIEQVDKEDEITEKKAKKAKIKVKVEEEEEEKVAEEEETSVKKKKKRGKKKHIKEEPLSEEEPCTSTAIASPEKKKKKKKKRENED
# Chain of UniProt O95182 (O95182 whole entry, looked up): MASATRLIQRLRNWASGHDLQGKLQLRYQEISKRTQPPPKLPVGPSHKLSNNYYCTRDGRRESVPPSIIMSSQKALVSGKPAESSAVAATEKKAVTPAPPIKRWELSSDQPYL
# Chain of UniProt Q9BRA0 (Q9BRA0 whole entry, looked up): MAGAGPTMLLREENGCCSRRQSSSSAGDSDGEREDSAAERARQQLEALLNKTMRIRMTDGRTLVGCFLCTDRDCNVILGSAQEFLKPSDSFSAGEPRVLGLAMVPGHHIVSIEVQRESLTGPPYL
# Chain of UniProt P43246 (P43246 whole entry, looked up): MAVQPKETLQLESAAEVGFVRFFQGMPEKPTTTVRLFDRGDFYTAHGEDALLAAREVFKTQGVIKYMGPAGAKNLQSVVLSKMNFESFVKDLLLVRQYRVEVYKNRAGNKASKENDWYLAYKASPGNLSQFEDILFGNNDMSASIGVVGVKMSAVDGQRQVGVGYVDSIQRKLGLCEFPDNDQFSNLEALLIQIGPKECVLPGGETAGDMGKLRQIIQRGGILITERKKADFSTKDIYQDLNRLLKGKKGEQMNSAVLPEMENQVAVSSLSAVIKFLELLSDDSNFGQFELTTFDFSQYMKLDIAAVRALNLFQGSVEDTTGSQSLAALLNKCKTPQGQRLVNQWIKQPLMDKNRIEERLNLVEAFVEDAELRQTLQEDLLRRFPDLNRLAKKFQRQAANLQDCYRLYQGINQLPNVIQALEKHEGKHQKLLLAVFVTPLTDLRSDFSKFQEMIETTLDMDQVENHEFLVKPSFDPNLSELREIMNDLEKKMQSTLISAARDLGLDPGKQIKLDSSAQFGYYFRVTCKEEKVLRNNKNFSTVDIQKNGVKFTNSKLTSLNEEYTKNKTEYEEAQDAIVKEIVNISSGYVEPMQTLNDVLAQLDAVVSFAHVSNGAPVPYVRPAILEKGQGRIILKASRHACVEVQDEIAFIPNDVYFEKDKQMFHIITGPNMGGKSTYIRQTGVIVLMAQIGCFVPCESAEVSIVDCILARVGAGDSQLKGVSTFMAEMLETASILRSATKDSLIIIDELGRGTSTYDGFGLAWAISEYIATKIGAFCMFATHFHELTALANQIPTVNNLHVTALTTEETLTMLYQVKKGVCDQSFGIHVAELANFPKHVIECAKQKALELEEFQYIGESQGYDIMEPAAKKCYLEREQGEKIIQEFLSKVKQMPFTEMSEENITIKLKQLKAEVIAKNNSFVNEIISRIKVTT
# Chain of UniProt Q9BRP4 (Q9BRP4 whole entry, looked up): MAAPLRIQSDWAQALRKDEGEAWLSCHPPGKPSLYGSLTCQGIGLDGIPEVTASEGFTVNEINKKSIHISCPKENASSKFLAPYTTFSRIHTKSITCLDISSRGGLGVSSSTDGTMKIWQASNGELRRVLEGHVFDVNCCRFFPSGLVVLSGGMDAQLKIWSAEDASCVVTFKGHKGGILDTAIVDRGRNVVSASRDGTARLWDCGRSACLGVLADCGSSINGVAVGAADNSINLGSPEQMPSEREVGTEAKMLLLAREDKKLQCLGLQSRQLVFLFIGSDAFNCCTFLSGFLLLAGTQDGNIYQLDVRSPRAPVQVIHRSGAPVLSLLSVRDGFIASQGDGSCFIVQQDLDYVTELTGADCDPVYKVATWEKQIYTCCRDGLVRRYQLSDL
# Chain of UniProt Q7Z3U7 (Q7Z3U7 whole entry, looked up): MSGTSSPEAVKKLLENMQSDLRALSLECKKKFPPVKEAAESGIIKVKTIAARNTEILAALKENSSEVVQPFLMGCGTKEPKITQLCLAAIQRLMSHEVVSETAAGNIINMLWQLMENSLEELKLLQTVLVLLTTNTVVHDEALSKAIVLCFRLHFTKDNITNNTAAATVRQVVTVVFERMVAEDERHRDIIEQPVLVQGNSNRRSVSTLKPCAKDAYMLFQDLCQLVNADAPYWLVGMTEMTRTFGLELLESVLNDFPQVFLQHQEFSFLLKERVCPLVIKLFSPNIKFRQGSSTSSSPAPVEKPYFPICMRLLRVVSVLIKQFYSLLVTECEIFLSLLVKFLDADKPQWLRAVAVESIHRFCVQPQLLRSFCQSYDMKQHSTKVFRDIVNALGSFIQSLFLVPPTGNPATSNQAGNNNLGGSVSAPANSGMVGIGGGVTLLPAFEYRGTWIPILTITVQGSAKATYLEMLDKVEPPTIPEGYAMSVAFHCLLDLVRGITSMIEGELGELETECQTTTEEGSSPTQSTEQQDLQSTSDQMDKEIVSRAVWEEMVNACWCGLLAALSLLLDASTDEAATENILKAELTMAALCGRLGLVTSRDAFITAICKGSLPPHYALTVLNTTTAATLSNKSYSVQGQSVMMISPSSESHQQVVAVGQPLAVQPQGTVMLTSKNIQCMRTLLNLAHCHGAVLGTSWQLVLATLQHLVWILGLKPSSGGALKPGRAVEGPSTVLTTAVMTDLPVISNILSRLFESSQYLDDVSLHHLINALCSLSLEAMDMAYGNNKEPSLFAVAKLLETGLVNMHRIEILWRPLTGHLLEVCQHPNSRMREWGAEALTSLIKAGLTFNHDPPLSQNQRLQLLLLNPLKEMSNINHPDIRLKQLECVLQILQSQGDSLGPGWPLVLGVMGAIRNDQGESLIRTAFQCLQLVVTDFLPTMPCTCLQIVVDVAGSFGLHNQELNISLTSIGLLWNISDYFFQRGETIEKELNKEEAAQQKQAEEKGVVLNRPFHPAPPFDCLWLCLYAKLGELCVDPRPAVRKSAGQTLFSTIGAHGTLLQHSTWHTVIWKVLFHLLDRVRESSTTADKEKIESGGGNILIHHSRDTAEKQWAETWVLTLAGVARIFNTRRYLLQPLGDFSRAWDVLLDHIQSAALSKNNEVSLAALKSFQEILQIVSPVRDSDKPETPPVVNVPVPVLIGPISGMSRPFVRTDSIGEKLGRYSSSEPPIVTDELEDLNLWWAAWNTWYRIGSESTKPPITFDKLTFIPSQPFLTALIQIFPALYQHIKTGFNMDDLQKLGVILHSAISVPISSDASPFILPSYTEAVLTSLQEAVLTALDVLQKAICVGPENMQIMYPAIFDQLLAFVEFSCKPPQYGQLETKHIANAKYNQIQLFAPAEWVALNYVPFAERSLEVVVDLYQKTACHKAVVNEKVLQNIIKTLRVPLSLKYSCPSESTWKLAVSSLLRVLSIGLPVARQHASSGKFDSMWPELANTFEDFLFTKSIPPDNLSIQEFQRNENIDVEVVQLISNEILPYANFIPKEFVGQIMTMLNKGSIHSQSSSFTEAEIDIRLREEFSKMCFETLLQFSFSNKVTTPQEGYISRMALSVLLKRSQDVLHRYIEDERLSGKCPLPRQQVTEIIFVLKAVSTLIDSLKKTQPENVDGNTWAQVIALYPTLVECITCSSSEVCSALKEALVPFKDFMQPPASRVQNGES
Target,log2 fold change (bafetinib),log2 fold change [1],log2 fold change (nilotinib),log2 fold change [2],log2 fold change (dasatinib),log2 fold change [3],log2 fold change [4],log2 fold change [5],log2 fold change (tipifarnib),log2 fold change (mubritinib),log2 fold change [6],log2 fold change [7],log2 fold change [8],log2 fold change [9],log2 fold change (entinostat),log2 fold change (vorinostat),log2 fold change (citarinostat),log2 fold change (silmitasertib),log2 fold change [10],log2 fold change [11]
PAAF1 (UniProt Q9BRP4),-0.011,-0.01,-0.084,0.058,-0.051,-0.026,0.018,0.016,-0.03,0.017,0.028,-0.011,-0.078,0.019,0.006,-0.013,-0.003,-0.001,0.014,-0.025
NAA38 isoform 2 (UniProt Q9BRA0),0,-0.019,-0.128,0.052,-0.051,-0.066,0.028,-0.047,-0.039,-0.03,-0.064,-0.029,-0.105,0.026,-0.009,-0.041,-0.152,0.017,0.038,-0.264
MSH2 (UniProt P43246),0,0.04,-0.003,-0.103,-0.038,0.034,0.024,0.035,-0.063,0.156,-0.069,-0.06,-0.109,-0.138,0.074,0.032,0.089,0.037,-0.091,-0.003
MRPS5 (UniProt P82675),0.153,0.159,-0.287,0.118,-0.073,0.067,0.039,0.087,-0.13,0.22,0.009,0.034,-0.057,0.013,0,0.125,0.023,-0.043,-0.039,-0.018
NARS2 (UniProt Q96I59),-0.108,0.034,-0.063,0.069,-0.05,0.005,0.084,0.047,-0.004,-0.009,-0.05,0.057,-0.142,-0.02,0.012,0,0.043,-0.04,-0.064,-0.026
MRPS6 (UniProt P82932),0.062,0.159,-0.146,0.062,-0.02,-0.009,0.007,0.148,-0.106,0.112,0.023,0.009,-0.133,0.003,0.03,0.108,0.079,-0.036,-0.042,-0.031
MRPS31 (UniProt Q92665),0.066,0.042,-0.041,0.093,-0.012,0.065,0.078,0.027,-0.002,0.138,-0.001,0.03,-0.05,0,-0.011,-0.039,0.008,-0.012,-0.036,-0.083
MRPS15 (UniProt P82914),0.126,0.159,-0.33,0.056,-0.046,0.07,0.05,0.032,-0.105,0.172,0.039,0.06,-0.057,0.119,0.072,0.077,0.028,-0.114,0.085,-0.031
NDUFAF6 (UniProt Q330K2),-0.178,0.014,0.01,-0.096,-0.064,0.017,0.01,0,-0.11,0.028,0,-0.152,-0.291,0,0.026,0.122,0.086,-0.02,-0.065,-0.031
MRPL46 (UniProt Q9H2W6),0.06,0.014,-0.03,-0.002,-0.006,-0.016,-0.019,0.06,0.095,-0.003,-0.067,0.009,0.023,-0.014,-0.003,0.011,0.007,0.005,0.028,-0.062
NEU1 (UniProt Q99519),-0.212,0.171,-0.051,-0.009,0.019,-0.147,-0.04,0.01,0.072,-0.031,-0.081,-0.088,-0.114,-0.057,0.003,0.159,0.087,0.04,-0.066,-0.063
NBN (UniProt O60934),-0.021,0.031,0.018,-0.198,-0.171,0.048,0.031,0.064,-0.016,0.131,-0.021,-0.037,-0.078,-0.067,0.127,0.091,0.009,-0.055,-0.104,0
MON2 isoform 5 (UniProt Q7Z3U7),-0.001,0.026,-0.053,-0.012,-0.132,0.082,0.008,0.006,-0.071,-0.03,-0.023,0.012,-0.107,-0.038,-0.003,0.097,0.056,0.021,-0.006,-0.003
NOP58 (UniProt Q9Y2X3),0.146,-0.154,0.03,-0.194,0.266,-0.142,-0.194,-0.093,0.067,-0.071,-0.012,0.052,0.316,0.043,-0.05,-0.087,-0.048,0.108,0.082,-0.119
NDUFA7 (UniProt O95182),-0.056,0.124,0.016,-0.025,-0.145,-0.059,-0.005,-0.061,0.002,0.247 (active),0.019,0.005,-0.108,-0.059,0,0.012,0.008,-0.037,-0.047,-0.039
NDUFB8 (UniProt O95169),-0.029,-0.002,0.015,0.027,0.056,-0.04,-0.08,0.154,0.071,0.027,0.028,0.083,-0.008,0.02,0.113,-0.075,-0.016,0.004,-0.172,-0.036
